Source: PubChem BioAssay (Tox21)
Inconclusive results are not listed. Entries that show only a call come without a potency. Values without a mark were called inactive. Active and inactive are the calls of the source. The call rests on the fitted dose curve; in most records, active means well fitted cell-killing curve with a large enough effect in the repeat runs; inconclusive means weak or mixed curves, or effect the other way; inactive means flat fitted curve, though single readings scatter.

Assay: Human pregnane X receptor (PXR) small molecule agonists, qHTS cell viability counter screen (AID 1346977); further: nearly all actives have a fitted effect of over 50% in size
Settings: PXR-Luc HepG2 viability, CellTiter-Fluor, 24 h; series mostly up to 92.4 µM
Excerpt: U.S. Tox21 Program National Center for Advancing Translational Sciences [NCATS] NIH Chemical Genomics Center [NCGC] U.S. Environmental Protection Agency [EPA] National Institutes of Environmental Health Sciences [NIEHS] National Toxicology Program [NTP] U.S. Food and Drug Administration [FDA] Tox21 Assay Overview: The human pregnane X receptor (hPXR) regulates the expression of several drug metabolizing enzymes and induction of these proteins is a major mechanism for developing drug resistance in cancer. One such key enzyme catalyzing the drug metabolism is cytochrome P450 3A4 (CYP3A4). Changes in CYP3A4 expression affect drug metabolism, thereby reducing the therapeutic efficacy and altering toxicological response to a drug and which finally causes adverse drug interaction. To screen Tox21 libraries for compounds that activate hPXR-mediated CYP3A4 gene expression, PXR-Luc HepG2 cells were used. Also cytotoxicity of the compounds was tested in parallel by measuring the cell viability using CellTiter-Fluor assay system in the same wells.
Tox21 Assay Protocol Summary: PXR-Luc HepG2 cells were dispensed at 2,000 per well in 5uL of assay medium containing 5% charcoal-stripped FBS into white solid bottom 1536-well plates (Corning Life Sciences, Corning, NY) using a Multidrop Combi (Thermo Scientific, Waltham, MA) dispenser. The assay plates were incubated at 37 C and 5% CO2 for 5hr, and then 23nL of compounds dissolved in DMSO and positive control were transferred using a Pintool station (Wako, San Diego, CA). The assay plates were incubated at 37C and 5% CO2 for 24hr. For cytotoxicity read, after 23hr incubation at 37C, 1uL CellTiter-Fluor reagent (Promega Corporation, Madison, WI) was added to each well of the assay plates using Flying Reagent Dispenser (FRD, Aurora Discovery, San Diego, CA). After 1hr incubation at 37C and 5% CO2, the fluorescence signal was quantified using a ViewLux plate reader (PerkinElmer, Shelton, CT).
Potency means the concentration at half of the fitted maximal effect.

Row | Structure (SMILES) | activity change, negative = cytotoxicity | Potency
1 | CC1=CC[C@@H]2C[C@H]1C2(C)C | 1.01% [at 19 µM] | –
2 | Cc1ccc2nc(N)[nH]c(=O)c2c1Sc1ccncc1 | – | inactive
3 | Nc1nc2ccc(OC(F)(F)F)cc2s1 | – | inactive
4 | Cc1cccc2sc(N)nc12 | – | inactive
5 | O=C(O)CCCc1c[nH]c2ccccc12 | – | inactive
6 | CCN(CC)c1ccc(C(=C2C=CC(=[N+](CC)CC)C=C2)c2ccc(S(=O)(=O)O)cc2S(=O)(=O)[O-])cc1 | – | 15.4 µM (active)
7 | CC(C)N(C)C | – | inactive
8 | CC(C(=O)O)c1ccc(C(=O)c2cccs2)cc1 (stereo not given) | – | inactive
9 | O=C(O)CN1C(=O)c2cccc3cccc(c23)C1=O | – | inactive
10 | CC(=O)NNC(C)=O | – | inactive
11 | CC(C)(C)CCCCCCOC(=O)c1ccccc1C(=O)OCCCCCCC(C)(C)C | – | inactive
12 | CC(CCc1ccc(O)cc1)NCCc1ccc(O)c(O)c1 (stereo not given) | – | inactive
13 | CCCCCCCCCCCCCCN(C)C | 0.682% [at 19 µM] | –
14 | CCO[Si](C)(CCCOCC1CO1)OCC (stereo not given) | – | inactive
15 | Cc1ccc(NC(=O)N(C)C)cc1NC(=O)N(C)C | – | inactive
16 | CCCCCCCCCCCCCCCC(=O)OCC | – | inactive
17 | O=C(c1ccccc1)c1ccc(O)cc1 | – | inactive
18 | CCN(CC)C(=O)N1CCN(C)CC1 | – | inactive
19 | CC(=O)OCCC(C)CC(C)(C)C (stereo not given) | – | inactive
20 | O=C(CCS)OCC(COC(=O)CCS)(COC(=O)CCS)COC(=O)CCS | – | inactive

Row | Structure (SMILES) | activity change, negative = cytotoxicity | Potency
21 | COc1ccc(C(=O)NCc2ccc(OCCN(C)C)cc2)cc1OC | – | inactive
22 | O=S(=O)(Cl)c1c(Cl)cccc1Cl | – | inactive
23 | [Cl][Nd]([Cl])[Cl] | – | inactive
24 | CC(C)c1ccc(C#N)cc1 | – | inactive
25 | CC(=O)OCC(C)C | – | inactive
26 | Nc1ccc(S(=O)(=O)NCc2ccccc2)cc1 | – | inactive
27 | Nc1ccc(F)cc1 | – | inactive
28 | COC(C)(C)OC | – | inactive
29 | C=C(C)c1ccccc1 | – | inactive
30 | Cc1ccc(Nc2c(F)cccc2Cl)c(CC(=O)O)c1 | – | inactive
31 | C=CCOC(=O)COCCC(C)C | – | inactive
32 | COC(OC)OC | – | inactive
33 | CC(CO)(CO)C(=O)O | – | inactive
34 | Cc1ccc2c(c1[N+](=O)[O-])C(=O)c1ccccc1C2=O | – | 3.78 µM (active)
35 | COc1ccc2nc(S(=O)Cc3ncc(C)c(OC)c3C)[nH]c2c1 (stereo not given) | – | inactive
36 | CCN(Cc1cccc(S(=O)(=O)O)c1)c1ccc(C(=C2C=CC(=[N+](CC)Cc3cccc(S(=O)(=O)O)c3)C=C2)c2ccccc2S(=O)(=O)[O-])cc1 | – | 17.3 µM (active)
37 | CC(C)CC(O)CC(C)C | – | inactive
38 | Nc1nc(-c2ccc([N+](=O)[O-])cc2)cs1 | – | inactive
39 | CC(C)(C)NCC(O)COc1cccc2c1C[C@H](O)[C@H](O)C2 (stereo not given in full) | – | inactive
40 | CCOC(=O)c1ccc(NC(=O)CN2CCCCC2)cc1 | – | inactive
